Growth data for 40 molecules are collected here from PubChem BioAssay (NCI).

This is part of a sample that, as a whole, favours compounds with a hit. Of some 83,000 tested, about 20% had one in any assay.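 Negative percent growth values reflect cell death: -40 means 40% of the cells present at the start died, and -100 means all died.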 Activity calls are given as the source filed them.

The subject of the test is A498 renal. The experiment in a line: NCI-60 one-dose screen, 48 h (100 = growth as untreated, 0 = no growth, -100 = all killed). To be noted: 10 µM unless noted. As to the method: Growth inhibition of the A498 human tumor cell line is measured as a screen for anti-cancer activity. Cells are grown in 96 well plates and exposed to the test compound for 48 hours. Compounds are tested at a single concentration, which is 10^-5 M for most compounds. The reported endpoint is percent growth (GI% or GIPRCNT), where numbers from 0 - 100% represent growth inhibition, and numbers from -100% - 0 represent cell death. For example, a value of 40 represents 60% growth inhibition. A value of 0 means no net growth occurred over the course of the experiment. A value of -40 indicates 40% of cells at the beginning of the experiment died by the end of the experiment. A value of -100 means all cells are dead at the end of the experiment.
NCI-60 Human Tumor Cell Lines Screen was performed using the standard one-dose NCI protocol, which is described in more detail at https://dtp.cancer.gov/discovery_development/nci-60/default.htm.
Compounds with GIPRCNT values below 10 were considered active. Activity score was based on GIPRCNT using the following formula: […]
Score is 0 for GIPRCNT values of 100 or above, 50 for GIPRCNT values of 0, and 100 for GIPRCNT values of -100.
In the case of `N#CC(C#N)=NO`, the growth is 102% (inactive).

In the case of `C=CC(=O)Nc1cccc(Oc2nc(Nc3ccc(N4CCN(C)CC4)cc3)nc3ccsc23)c1`, the growth was 33.6% (inactive).

Turning to `Cc1ccc(NC(=O)NC(=O)CSc2nc3ccccc3nc2C)cc1`, the growth is 69.2% (inactive).

In the case of `CS(=O)(=O)N1CCN(Cc2cc3nc(-c4cccc5[nH]ncc45)nc(N4CCOCC4)c3s2)CC1`, the growth is -47.6% (active).

Consider `Cc1cc(N(CCNc2ccnc3cc(Cl)ccc23)Cc2cccs2)nc(Cl)n1`, for which the growth is -6.31% (active).

For the molecule `Cc1cc(N(CCNc2ccnc3cc(Cl)ccc23)Cc2ccc3c(c2)OCO3)nc(N2CCN(C)CC2)n1`, the growth is 42.6% (inactive).

As for `Cc1cccc(C)c1N1C(c2ccccc2)=NNC12C=CC(=O)c1c(O)cccc12` (stereo not given), the growth is 109% (inactive).

As for `CCCCCCCC12Cc3ccccc3C1=Nc1c(c3ccccc3n1C)C2=O` (stereo not given), the growth was 86.4% (inactive).

Take `Cn1ccnc1C(=O)/C=C/c1ccc(CC(=O)Nc2ccc(Br)cc2)cc1`: the growth was 73.8% (inactive).

In the case of `O=C1OCC2=C1C(c1cccc(F)c1)c1cc3c(cc1N2CCO)OCCO3` (stereo not given), the growth was 13.4% (inactive).

In the case of `Cc1cc([C@@H](C)Nc2ccccc2C(=O)O)c2nc(N3CCOCC3)cc(=O)n2c1`, the growth is -36.7% (active).

On to `CCc1nc2ccc(Cc3ccc(C(=O)NO)cc3)cc2c(=O)n1CCc1ccccc1`, for which the growth is -75.9% (active).

`O=C(NO)c1ccc(Cn2c(=O)n(CCc3ccccc3)c(=O)c3ccccc32)cc1`: the growth was 12.7% (inactive).

Regarding `Cc1cc2c3c(cccc3c1)C(=O)c1ccccc1-2`, the growth is 93.2% (inactive).

Consider `C=CC(=O)Nc1cc(Nc2nccc(-c3cn(C)c4ccccc34)n2)c(OC)cc1N(C)CCN(C)C`, for which the growth is -58.3% (active).

Take `CNC(=O)c1nn(C)c2c1C(C)(C)Cc1cnc(Nc3ccc(N4CCN(C)CC4)cc3)nc1-2`: the growth was -61.6% (active).

Consider `COc1cnc2c(c1)C(=O)c1c-2n(CCCN2CCC(O)CC2)c(=O)c2cc(Cl)ccc12`, for which the growth was -3% (active).

On to `CN1CCN(CCOc2cc(OC3CCOCC3)c3c(Nc4c(Cl)ccc5c4OCO5)ncnc3c2)CC1`, for which the growth is 49.4% (inactive).

On to `CC(=O)Oc1ccccc1C(=O)N=C1[Se]CCN1C(=O)c1ccccc1OC(C)=O`, for which the growth is -94% (active).

Take `O=c1[nH]c([C@@H]2CCCN2)nc2c1oc1ccc(Cl)cc12`: the growth is 6.25% (active).

For `NC(=O)c1c(OCc2c(F)cc(Br)cc2F)nsc1NC(=O)NCCCCN1CCCC1`, the growth was -13.8% (active).

`N#Cc1c(-c2ccc(C(F)(F)F)cc2)c(F)c(NCCC2CCC(O)C2)n2c1nc1ccccc12` (stereo not given): the growth was 35.4% (inactive).

`COC(=O)C1CCc2sc3ncnc(Nc4cn[nH]c4C(=O)Nc4ccc(CN5CCN(C)CC5)cc4)c3c21` (stereo not given): the growth was -25.6% (active).

`CO[C@H]1C[C@@H]2CC[C@@H](C)[C@@](O)(O2)C(=O)C(=O)N2CCCC[C@H]2C(=O)O[C@H]([C@H](C)C[C@@H]2CC[C@@H](O)[C@H](OC)C2)CC(=O)[C@H](C)/C=C(\C)[C@@H](O)[C@@H](OC)C(=O)[C@H](C)C[C@H](C)\C=C/C=C/C=C/1C`: the growth was 13.8% (inactive).

Take `COc1cccc(NC(=O)Nc2ccc(Nc3ncnc4sc5c(c34)CCN(C(=O)CCl)C5)cc2)c1`: the growth is 93.1% (inactive).

Take `[2H]C1([2H])[C@H](C)O[C@H](C)C([2H])([2H])N1c1ccc(NC(=O)c2cccc(-c3ccc(OC(F)(F)F)cc3)c2C)cn1`: the growth was 53.9% (inactive).

As for `CN(C)C/C=C/C(=O)Nc1cc2c(Nc3ccc(F)c(Cl)c3)ncnc2cc1O[C@H]1CCOC1`, the growth is -40.4% (active).

With `COc1cc(NCCN(CC(C)C)CC(C)C)c2ncc(C)cc2c1`, the growth was 113% (inactive).

On to `CCN1CCN(Cc2ccc(NC(=O)Nc3nc(-c4cc(OC)c(OC)c(OC)c4)cs3)cc2C(F)(F)F)CC1`, for which the growth was 51.6% (inactive).

Take `CNc1ncc2cc(-c3cc(NC(=O)NCCC(C)(C)C)c(F)cc3C)c(C)nc2n1`: the growth is -35.4% (active).

With `CNC(=O)c1ccccc1Nc1nc(Nc2ccc3c(c2OC)CCC[C@H](N2CCN(CCO)CC2)C3)ncc1Cl`, the growth was -64.3% (active).

For `COc1ccc(COc2cc3oc(=O)c4cc(C(C)O)ccc4c3cc2OC)cc1` (stereo not given), the growth was 84.6% (inactive).

Take `COc1cc2nccc(Oc3ccc(NC(=O)C4(C(=O)Nc5ccc(F)cc5)CC4)cc3)c2cc1OC`: the growth is -44.2% (active).

As for `S=C(NCc1ccc2c(c1)OCO2)N1CCN(c2ncnc3c2oc2ccccc23)CC1`, the growth is 19.8% (inactive).

Consider `CC(=O)C1=C(C)NC(SCc2nnc(-c3ccc(C)cc3)o2)=NC1c1ccc(F)cc1` (stereo not given), for which the growth was 109% (inactive).

As to `CCc1nc2cc(/C=C/C(=O)NO)ccc2c(=O)n1CCc1ccc(OC)cc1`, the growth is -4.17% (active).

On to `O=C(CNc1nnc(-c2ccc(Cl)cc2)o1)Nc1ccc(-c2nc3ccccc3s2)cc1`, for which the growth is 82% (inactive).

As for `O=C(Nc1nc2cccc(-c3ccc(CN4CCS(=O)(=O)CC4)cc3)n2n1)C1CC1`, the growth is 60.8% (inactive).

On to `CC1(O)CCC(Nc2cc(-c3ccc(C(F)(F)F)cc3)c(C#N)c3nc4ccccc4n23)CC1` (stereo not given), for which the growth is 46.8% (inactive).

With `Cc1nc(N)sc1-c1ccnc(Nc2ccc(N3CCOCC3)cc2)n1`, the growth was 32.6% (inactive).
